# Results published in ChEMBL document CHEMBL1201862, “PubChem BioAssay data set” (2004).
# The whole screen tested about 400,000 compounds, of which about 2,100 (0.53%) were called active. About 14% were inconclusive and are not listed. How the calls were made is not given here. This excerpt belongs to a sample that is enriched for actives.
# Molecular target: Ataxin-2 (Homo sapiens) (UniProt Q99700)
# Assay: qHTS for Inhibitors of ATXN expression.
# Assay type: functional
# Chain of Ataxin-2 (Homo sapiens) (Q99700 whole entry): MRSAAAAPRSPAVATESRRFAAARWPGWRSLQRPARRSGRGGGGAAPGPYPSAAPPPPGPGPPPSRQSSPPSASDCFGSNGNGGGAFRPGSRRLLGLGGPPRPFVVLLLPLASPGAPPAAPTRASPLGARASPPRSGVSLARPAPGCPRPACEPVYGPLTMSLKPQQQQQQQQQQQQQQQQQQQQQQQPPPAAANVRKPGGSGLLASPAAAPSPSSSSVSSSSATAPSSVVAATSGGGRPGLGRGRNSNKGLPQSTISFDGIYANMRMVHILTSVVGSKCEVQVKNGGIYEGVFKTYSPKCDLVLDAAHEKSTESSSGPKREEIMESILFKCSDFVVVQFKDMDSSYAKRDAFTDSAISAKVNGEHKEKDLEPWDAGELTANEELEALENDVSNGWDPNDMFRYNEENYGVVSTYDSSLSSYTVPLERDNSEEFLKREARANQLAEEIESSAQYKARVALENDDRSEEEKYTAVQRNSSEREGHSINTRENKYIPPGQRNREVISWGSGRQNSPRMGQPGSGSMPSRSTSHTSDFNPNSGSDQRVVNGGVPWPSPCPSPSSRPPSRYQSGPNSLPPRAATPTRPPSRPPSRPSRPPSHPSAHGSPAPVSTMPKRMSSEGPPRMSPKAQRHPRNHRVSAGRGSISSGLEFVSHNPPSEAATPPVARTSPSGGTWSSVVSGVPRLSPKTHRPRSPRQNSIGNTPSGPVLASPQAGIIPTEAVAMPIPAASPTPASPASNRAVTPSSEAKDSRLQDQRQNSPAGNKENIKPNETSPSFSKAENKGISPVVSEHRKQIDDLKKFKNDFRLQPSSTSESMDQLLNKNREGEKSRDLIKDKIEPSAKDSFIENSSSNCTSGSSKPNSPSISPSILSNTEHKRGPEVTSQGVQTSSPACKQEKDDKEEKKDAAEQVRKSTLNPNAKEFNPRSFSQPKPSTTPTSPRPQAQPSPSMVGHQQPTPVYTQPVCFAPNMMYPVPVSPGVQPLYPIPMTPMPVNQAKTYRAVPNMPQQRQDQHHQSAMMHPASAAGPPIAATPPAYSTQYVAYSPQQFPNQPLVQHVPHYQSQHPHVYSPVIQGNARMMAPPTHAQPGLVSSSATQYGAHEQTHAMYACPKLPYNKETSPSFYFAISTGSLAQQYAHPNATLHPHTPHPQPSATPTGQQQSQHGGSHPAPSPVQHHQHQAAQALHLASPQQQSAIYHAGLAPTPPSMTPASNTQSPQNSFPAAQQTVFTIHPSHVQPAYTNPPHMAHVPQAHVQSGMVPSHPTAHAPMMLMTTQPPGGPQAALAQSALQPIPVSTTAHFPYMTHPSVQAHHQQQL
row,SMILES,Potency
1,CCOC(=O)C1CCN(Cc2nc3ccc([N+](=O)[O-])cc3c(=O)n2-c2ccc(OC)cc2OC)CC1,inactive
2,O=C(NNC(=O)c1csc(-c2cccs2)n1)c1ccc(Cl)cc1,22.4 µM (active)
3,CCc1cc2c(C)cc(=O)oc2cc1OC(=O)C1CCCN1C(=O)OC(C)(C)C (centres undefined),inactive
4,COc1cc(OC)c(N2CC(C(=O)Nc3cccc(C(=O)NC4CC4)c3)CC2=O)cc1Cl (centres undefined),inactive
5,CC1(C)CNc2cc([N+](=O)[O-])ccc2S1,inactive
6,CCn1c(C(C)NC(C)=O)nc2ccccc21 (centres undefined),inactive
7,O=C1C=CC(=O)C(CNc2ccc(C(=O)OCc3ccccc3)cc2)=C1,23.8 µM (active)
8,COc1cc2c(cc1OC)CN(C(=O)CSc1ccc(F)cc1)CC2,inactive
9,CCc1c(C)c2cc(Cl)c(O)c(CN(CC)CC)c2oc1=O,inactive
10,Cc1c(C)c2cc3c(c(C)c2oc1=O)OCN(CCc1ccc(F)cc1)C3,inactive
11,COc1cccc(NC(=O)N2CCCC2C(=O)NCc2ccccc2F)c1 (centres undefined),inactive
12,CCN1CCC(O)(/C=C/c2ccc(C)cc2)C(C(=O)/C=C/c2ccc(C)cc2)C1 (centres undefined),31.6 µM (active)
13,CCCCN(C)C(=O)c1ccc2c(c1)N(Cc1cccc(F)c1)C(=O)c1ccccc1S2,25.1 µM (active)
14,CN1CCN(c2ccc(-c3ccc4ccccc4n3)cc2)CC1,inactive
15,Cc1ccc(-c2cc(C(=O)NN3CCOCC3)c3cc(Br)ccc3n2)o1,inactive
16,c1ccc(N/N=C(\Cc2ncc[nH]2)c2ccccc2)cc1,inactive
17,O=C(CCl)N1c2ccccc2Sc2c1ccc1ccccc21,26.7 µM (active)
18,COc1ccc(N2C(=O)CC(N3CCN(c4ccccc4)CC3)C2=O)cc1 (centres undefined),inactive
19,CCNc1nc2nc3ccc(C)cn3c(=O)c2cc1C(=O)NCC1CCCO1 (centres undefined),inactive
20,CC(C)(C)c1ccc(SC2=C[C@@]3(O)CC[C@@H](O)[C@@](Sc4ccc(C(C)(C)C)cc4)(C2=O)[C@H]3O)cc1,25.1 µM (active)
21,COC(=O)c1ccc(NCc2cc(O)ccc2O)cc1O,39.8 µM (active)
22,CCC1CCCCN1C(=O)c1ccc(OC2CCN(C(=O)COC)CC2)cc1 (centres undefined),inactive
23,CC(C)(C)c1ccc(C2=CC(c3ccccc3F)n3ncnc3N2)cc1 (centres undefined),inactive
24,Cc1sc(NC(=O)/C=C/c2ccco2)c(C(=O)OC(C)C)c1C,inactive
25,CCOC(=O)C1C(C(=O)NN)C1C(=O)Nc1ccccc1 (centres undefined),inactive
26,O=C(N/N=C/c1sc(N2CCOCC2)nc1-c1ccccc1)c1cccc(S(=O)(=O)N2CCCC2)c1,inactive

row,SMILES,Potency
1,O=C(Nc1cccc(OC(F)(F)F)c1)C1Cc2c(-c3ccc4c(c3)OCO4)ccnc2O1 (centres undefined),39.8 µM (active)
2,O=C(NC1CCCCC1)c1cccc2c1C(=O)c1ccc(N3CCC(Cc4ccccc4)CC3)cc1S2(=O)=O,inactive
3,Cc1occc1C(=O)NNC(=O)Nc1ccc(Cl)c(Cl)c1,inactive
4,CC(=O)/N=c1\c(C#N)cc2c(=O)n3cccc(C)c3nc2n1Cc1ccco1,inactive
5,COc1ccccc1C(=O)NCCC(=O)N1CCN(S(=O)(=O)c2cccc(Cl)c2)CC1,inactive
6,O=C(NCC1CCCCC1)c1ccc(Cl)c(S(=O)(=O)N2CCOCC2)c1,inactive
7,C[C@H]1CN([C@@H](C)CO)C(=O)Cc2cc(NC(=O)C3CC3)ccc2O[C@H]1CN(C)Cc1ccc(Oc2ccccc2)cc1,25.1 µM (active)
8,O=C1C=CC(=O)N1c1ccc2c(c1)C(NC(=O)C(F)(F)F)c1ccccc1-2 (centres undefined),25.1 µM (active)
9,O=C1c2cccc3c([N+](=O)[O-])ccc(c23)C(=O)N1CC1CCCO1 (centres undefined),inactive
10,Fc1ccc(CN2CCN(c3ncccn3)CC2)c(F)c1,inactive
11,CC(NC(=O)OCc1ccccc1)C(=O)Oc1cc2oc(=O)cc(-c3ccccc3)c2cc1Cl (centres undefined),inactive
12,COc1ccc(C(=O)Nc2ccccc2N2CCOCC2)cc1S(=O)(=O)N1CCOCC1,inactive
13,CC1CC(Nc2ccccc2)c2ccccc2N1C(=O)c1ccncc1 (centres undefined),inactive
14,Cc1cccc(N2C(=O)c3cccc4c(N)ccc(c34)C2=O)c1,inactive
15,COC(=O)C1=C(C)N(Cc2ccccc2)C(NCc2cc(OC)c(OC)c(OC)c2)=N[C@H]1c1ccc(Br)cc1,35.5 µM (active)
16,Cc1cccn2c(=O)c3cc(S(=O)(=O)c4ccccc4)c(=N)n(Cc4ccco4)c3nc12,inactive
17,COC(=O)c1nc2n(n1)C(c1cc(OC)ccc1OC)C=C(c1ccc(Br)cc1)N2 (centres undefined),inactive
18,CC1CCCCC1NC(=O)COC(=O)c1c2c(nc3ccccc13)/C(=C\c1ccco1)CC2 (centres undefined),inactive
19,Cc1ccc(OCCNC(=O)c2ccccc2F)cc1,inactive
20,O=c1c2ccccc2nc(/C=C/c2ccc(O)cc2)n1CCc1ccccc1,inactive
21,Cc1noc(C)c1COc1ccc(C(=O)OCC(=O)Nc2ccc(S(N)(=O)=O)cc2)cc1,inactive
22,CN(C)CCOCCOc1ccc(Cl)c2ccccc12,inactive
23,COc1ccc(-n2c(N)c(C(=O)NCC3CCCO3)c3nc4ccccc4nc32)c(OC)c1 (centres undefined),inactive
24,Cc1c(Cl)cccc1N/C(SCC(=O)N1CCCCCC1)=C(/C#N)c1nc2ccccc2s1,25.1 µM (active)
25,O=C(NCc1nnc(S)n1-c1cccc(C(F)(F)F)c1)c1ccc(S(=O)(=O)N2CCCCC2)cc1,inactive
26,O=C1CCCc2nc3c(cc21)C(O)Oc1c-3ccc2ccccc12 (centres undefined),inactive

row,SMILES,Potency
1,Cc1cc(CNC(=O)c2cccc([N+](=O)[O-])c2C)c2ccccc2n1,inactive
2,Oc1ccc2nnc3c(Br)cnn3c2c1,inactive
3,CCCc1cc(NCCOCCO)n2c(nc3ccccc32)c1C#N,inactive
4,Cc1ccc(-n2c3nc(=O)n(C)c(=O)c-3cc3ccccc32)cc1,inactive
5,COC(=O)C1=C(C)NC(=O)NC1c1ccc(N2CCC(c3ccccc3)=N2)cc1 (centres undefined),inactive
6,CCC(=O)Nc1ccc(NC(=O)CSc2nnnn2Cc2ccccc2)cc1C,inactive
7,Cc1c(C)c(C)c(S(=O)(=O)N2CCNCC2)c(C)c1C,inactive
8,C=CCN1C(=O)/C(=C2\C(=O)Nc3ccccc32)S/C1=N/c1ccc(O)cc1,31.6 µM (active)
9,Cc1cccn2c(Nc3ccc4c(c3)OCCO4)c(-c3ccc(Br)o3)nc12,39.8 µM (active)
10,Cc1ccc(C2OC34CCCCCC3C(C#N)(C(=N)O4)C2(C#N)C#N)cc1 (centres undefined),inactive
11,COc1ccc(C)cc1NC(=O)c1sc2ncnc(N3CCN(c4ccccn4)CC3)c2c1C,inactive
12,CSC1=NN(c2ccccc2)CN(c2ccccc2)N1C,inactive
13,CCN(CC)c1ccc2cc(S(=O)(=O)c3ccc(C)cc3)c(=O)oc2c1,inactive
14,CN(C)CC1CCC/C(=C\c2ccc(OC(=O)/C=C/c3ccccc3)cc2)C1=O (centres undefined),35.5 µM (active)
15,O=C(NCc1cccnc1)/C(=C\c1ccc(-c2ccc(Cl)c(Cl)c2)o1)S(=O)(=O)c1ccccc1,22.4 µM (active)
16,COC(=O)Cc1cc(=O)oc2c(C)c(O)ccc12,inactive
17,CCN(CC)c1ccc2cc(C(N)=O)c(=N)oc2c1,inactive
18,N#C/C(=C(/O)COC(=O)COc1cccc(Br)c1)c1nc2ccccc2[nH]1,22.4 µM (active)
19,COc1ccc(CCNC(=O)CCS(=O)(=O)c2ccc3nc(C)sc3c2)cc1OC,inactive
20,CCCc1cc(=O)oc2c(C)c(O)c(CN3CCCCC3)cc12,inactive
21,CC(C)c1ccc(NC(=O)Nc2nc(C(C)N)cs2)cc1 (centres undefined),35.5 µM (active)
22,CN(C)CCOC1(Cc2ccc(F)cc2)CCC(C(C)(C)C)CC1 (centres undefined),21.2 µM (active)
23,COc1ccc(OC)c(NC(=O)c2c(NCc3ccc(OC)c(OC)c3)sc3c2CCC3)c1,39.8 µM (active)
24,CS(=O)(=O)Nc1nc2n(n1)C(c1ccccc1)C=C(c1ccc(Br)cc1)N2 (centres undefined),inactive
25,C#CC(=O)N(c1ccc(OC)cc1OC)C(C(=O)NC1CCCC1)c1cccs1 (centres undefined),2.12 µM (active)
26,CC(=O)O[C@@H]1C[C@H]2C(C)(C)C(=O)C=C[C@]2(C)[C@H]2CC[C@@]3(C)[C@H](c4ccoc4)OC(=O)[C@H]4O[C@]43[C@@]21C,31.6 µM (active)

row,SMILES,Potency
1,S=C(NNC(=S)NC1CC2C=CC1C2)NC1CC2C=CC1C2 (centres undefined),inactive
2,COC(=O)c1c(C)oc2ccc(N(C(=O)Oc3ccccc3)S(=O)(=O)c3ccc(Cl)c([N+](=O)[O-])c3)cc12,35.5 µM (active)
3,CN(CCC1CCCCO1)C(=O)CCc1nnc(CCCCc2ccccc2)o1 (centres undefined),inactive
4,COc1ccc(C2C3=C(CCCC3=O)N(CC(=O)O)C3=C2C(=O)CCC3)cc1Br,inactive
5,COc1ccc(S(=O)(=O)N(C)C[C@H]2Oc3c(NC(=O)Nc4ccc(C(F)(F)F)cc4)cccc3C(=O)N([C@H](C)CO)C[C@@H]2C)cc1,22.4 µM (active)
6,CCc1ccc(S(=O)(=O)ON2C(=O)c3ccccc3C2=O)cc1,23.8 µM (active)
7,N#CC(C(=O)NCc1ccccc1)c1nc2ccccc2nc1N1CCCC1 (centres undefined),inactive
8,CCn1nc(NC(=O)c2ccco2)c2cc3cc(C)ccc3nc21,inactive
9,CCN(CC)CCNC(=O)CSc1c2c(nc3cc(Cl)ccc13)CCCC2,35.5 µM (active)
10,N#CC1=C(N)Oc2c(oc(CO)cc2=O)C1c1ccccc1[N+](=O)[O-] (centres undefined),inactive
11,CCOC(=O)c1sc2ncnc(N3CCN(C)CC3)c2c1C,inactive
12,COC(=O)c1ccc(CSc2cc(C)c3cccc(C)c3n2)o1,inactive
13,Oc1c(Cl)cc(Cl)cc1/C=N/NC(=S)NC1CC2C=CC1C2 (centres undefined),inactive
14,O=S(=O)(CCN1C=CC(C(F)(F)F)=NCC1)c1ccc(Cl)cc1Cl,inactive
15,Clc1cccc(CSc2ccc(-c3ccco3)nn2)c1,inactive
16,CN(C)CCCN(C(=O)/C=C/c1cccs1)c1nc2ccc(F)cc2s1,39.8 µM (active)
17,CC(C)CC1C(=O)N(Cc2cn(CCC3OCCO3)nn2)CCS(=O)(=O)N1Cc1ccc(-c2ccc(Cl)c(Cl)c2)cc1 (centres undefined),39.8 µM (active)
18,S=C(Nc1ccccc1Cl)N1CCCC(c2ccccc2)=N1,inactive
19,CCCS(=O)(=O)c1nc(S(=O)(=O)c2ccc(C)cc2)c(N2CCN(CCO)CC2)s1,inactive
20,Nc1ccc2cc3ccccc3cc2c1,inactive
21,Nc1cccc2c1C(=O)N(CCOc1ccc(F)cc1)C2=O,inactive
22,N#Cc1cccc(NC(=O)CN2C(=O)NC(Cc3ccccc3)C2=O)c1 (centres undefined),inactive
23,CCCn1c(=O)c(C(=O)Nc2ccccc2C)c(O)c2ccccc21,inactive
24,CC1=C(C(=O)N(C(C)C)C(C)C)CC(CC(=O)NCc2cccc3ccccc23)C(=O)N1CCC1=CCCCC1 (centres undefined),39.8 µM (active)
25,CC(C)CC(=O)NC(=S)NCc1ccccc1,inactive
26,Cc1cc(Nc2ccc(F)cc2)n2c(nc3ccccc32)c1C#N,inactive
